Reference: PubChem BioAssay (NCI)
This is part of a sample that, as a whole, favours compounds with a hit. Of some 83,000 tested, about 20% had one in any assay.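 Growth was measured after 48 h exposure to one concentration of compound in 96-well plates. Values under 10 count as active.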 Calls of active or inactive are those of the source.

Columns and labels:
Experiment in all cases: NCI-60 one-dose screen, 48 h (100 = growth as untreated, 0 = no growth, -100 = all killed)
[1] = test system: NCI-H226 lung; settings: 10 µM
[2] = test system: HOP-62 NSCLC; settings: 10 µM unless noted
[3] = test system: NCI-H460 lung; settings: 10 µM unless noted
[4] = test system: HOP-92 NSCLC; settings: 10 µM unless noted
[5] = test system: NCI-H522 lung; settings: 10 µM
[6] = test system: A549/ATCC NSCLC; settings: 10 µM unless noted
[7] = test system: 786-0 renal; settings: 10 µM unless noted
[8] = test system: COLO 205 colon; settings: 10 µM unless noted
[9] = test system: DU-145 prostate; settings: 10 µM unless noted
[10] = test system: K-562 leukemia; settings: 10 µM unless noted
[11] = test system: MALME-3M melanoma; settings: 10 µM unless noted
[12] = test system: MDA-MB-231 breast; settings: 10 µM unless noted
[13] = test system: RXF 393 renal; settings: 10 µM unless noted
[14] = test system: SF-268 CNS; settings: 10 µM unless noted
[15] = test system: SF-295 CNS; settings: 10 µM unless noted
[16] = test system: SF-539 CNS; settings: 10 µM unless noted
[17] = test system: UACC-257 melanoma; settings: 10 µM unless noted
[18] = test system: M14 melanoma; settings: 10 µM unless noted
[19] = test system: NCI-H322M lung; settings: 10 µM unless noted

Measured: growth

O=C1C(Br)=C(c2ccccc2)C(=O)C(Br)=C1c1ccccc1
active: [5] -61%
inactive: [1] 95.1% | [2] 111% | [3] 99.5% | [4] 92.1% | [6] 87.6% | [7] 95.7% | [8] 90.9% | [9] 105% | [10] 76.2% | [11] 114% | [12] 94.6% | [13] 102% | [14] 102% | [15] 97.9% | [16] 98.6% | [17] 96.2% | [18] 104%

FC(F)(F)c1cc(CNc2ncc(Br)c(Cl)n2)cc(C(F)(F)F)c1
inactive: [1] 90.3% | [2] 90.2% | [3] 107% | [4] 84.3% | [5] 74.2% | [6] 101% | [7] 90.4% | [8] 98.4% | [9] 107% | [10] 89.1% | [11] 75.8% | [12] 121% | [13] 86% | [14] 102% | [16] 97% | [17] 96.4% | [18] 98.1%

O=C(N/N=C/c1ccc(F)cc1)c1[nH]c2ccc(I)cc2c1-c1ccccc1
inactive: [19] 34% | [2] 38% | [4] 22.5% | [6] 32.4% | [7] 28.3% | [9] 15.7% | [10] 75.4% | [11] 71.5% | [12] 16.5% | [13] 39.6% | [14] 34.6% | [15] 22.1% | [17] 93.3% | [18] 28.4%
active: [3] 1.78% | [5] 4.71% | [8] -40.1% | [16] -18.1%

Cc1ccc(C(=O)O[C@H](C(=O)O)[C@H](OC(=O)c2ccc(C)cc2)C(=O)O)cc1
inactive: [12] 113%

CC(=O)OCC1OC([S-])C(OC(C)=O)C(OC(C)=O)C1OC(C)=O.[Au+].c1ccc(CN2[CH-]N(Cc3ccccc3)C(c3ccccc3)=C2c2ccccc2)cc1
active: [15] -11.3% [4.75 µM]

Cc1ccc(-c2c3c(N)c4c(nc3nc3c2c(C)nn3-c2ccccc2)CCCC4)cc1
inactive: [1] 91.8% | [2] 106% | [3] 101% | [4] 81.6% | [5] 91.6% | [6] 93.3% | [7] 91.6% | [8] 92.3% | [9] 105% | [10] 36.6% | [11] 107% | [12] 97.1% | [13] 97% | [14] 108% | [15] 100% | [16] 103% | [17] 92.2% | [18] 110%

CCOc1ccc(/C=N\N2CCCCCC2)cc1OCC
inactive: [1] 90.7% | [2] 93.8% | [3] 106% | [4] 54.2% | [5] 97.8% | [6] 106% | [7] 106% | [8] 84.2% | [9] 108% | [12] 77.7% | [13] 103% | [14] 102% | [15] 104% | [16] 97.2% | [17] 96.2% | [18] 105%

CCCCCCCCCCCCCCNc1nc(CO)ncc1-c1ccc(C(F)(F)F)cc1
inactive: [1] 101% | [2] 92.9% | [3] 105% | [4] 89.6% | [5] 90.6% | [6] 98.9% | [7] 97.3% | [8] 108% | [9] 103% | [10] 99.6% | [11] 91.8% | [12] 118% | [13] 99.8% | [14] 91.8% | [15] 97% | [16] 95.6% | [17] 94.7% | [18] 99.8%

COc1ccc(-n2ncc3c2ccc2cc(S(=O)(=O)c4ccccc4)c(=O)n(C)c23)cc1
inactive: [1] 52.6% | [2] 72.5% | [3] 88.8% | [4] 37.2% | [5] 33.2% | [6] 86.8% | [7] 82.3% | [9] 77.7% | [10] 113% | [11] 88.7% | [12] 74% | [13] 67.9% | [14] 69.2% | [15] 96.5% | [16] 63.7% | [17] 92.9% | [18] 92.8%

Cc1nc2cc(Nc3nc(N4CCCCC4)nc(N4CCOCC4)n3)ccc2n1Cc1ccccc1
active: [3] 4.87% | [4] -28.2% | [6] -0.889% | [9] 5.36% | [11] -3.76% | [12] 9.6% | [13] -5.84%
inactive: [1] 28.4% | [2] 44.5% | [5] 37.9% | [7] 10.9% | [10] 84.3% | [14] 69% | [15] 78.9% | [16] 81.6% | [17] 60.4% | [18] 48.4%

COc1ccc(-c2c3c(N)c4c(nc3nc3c2c(C)nn3-c2ccccc2)CCCCC4)cc1
inactive: [1] 99.4% | [2] 84.6% | [3] 82.8% | [4] 32.2% | [5] 50.2% | [6] 81.3% | [7] 79.2% | [8] 74.3% | [9] 91.6% | [10] 24.5% | [11] 101% | [12] 105% | [13] 106% | [14] 94.5% | [15] 85% | [16] 93.9% | [17] 93.9% | [18] 88.9%

CCOC(=O)c1cc2c(n(C)c1=O)-c1cnn(-c3ccc(OC)cc3)c1CC2
inactive: [1] 107% | [2] 108% | [3] 108% | [4] 104% | [5] 83.3% | [6] 98.2% | [7] 101% | [9] 117% | [10] 104% | [11] 95.1% | [12] 97.9% | [13] 102% | [14] 99.8% | [15] 91.7% | [16] 90.1% | [17] 93.6% | [18] 106%

C=C(C)COC(=O)c1ccccc1C(=O)OCC1(C)CO1 (stereo unspecified)
inactive: [1] 102% | [2] 102% | [3] 108% | [6] 94.8% | [7] 105% | [8] 106% | [9] 104% | [10] 110% | [12] 103% | [13] 117% | [14] 93.6% | [15] 91.9% | [16] 101% | [17] 101% | [18] 96.5%
